Experimental data published in PubChem BioAssay AID1159580 (chemical genetic matrix, 2015).
Where “and” joins values, the source holds several entries; their conditions need not be identical. Identical values can stand only once. Out of some 5,500 compounds screened, about 2,000 (36%) were called active. Not shown: some 18% with an inconclusive outcome. Cut-off read from the data, not from the text of the source: active = normalized growth mostly below about 0.91 (no sharp cut-off); inconclusive = no clear call, values can overlap the other calls; inactive = mostly above about 0.92. Some of the results follow.

Experiment: chemical genetic growth profiling, strain panel (AID 1159580);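 note: tested at 20 µM; growth read once vehicle control cultures reached saturation at 30 °C; 1 = growth at the plate median or of vehicle wells; lower values mean less growth of the strain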
Settings: growth OD
[1] = S. cerevisiae deletion strains, locus YAL013W, strain DEP1, stronger effect = lower value
[2] = S. cerevisiae deletion strains, locus YAL040C, strain CLN3, stronger effect = lower value
[3] = S. cerevisiae deletion strains, locus YCL061C, strain MRC1 (second series), stronger effect = lower value
[4] = S. cerevisiae deletion strains, locus YDR363W, strain ESC2, stronger effect = lower value
[5] = S. cerevisiae deletion strains, locus YER002W, strain NOP16, stronger effect = lower value
[6] = S. cerevisiae deletion strains, locus YGR229C, strain SMI1, stronger effect = lower value
[7] = S. cerevisiae deletion strains, locus YMR263W, strain SAP30, stronger effect = lower value
[8] = S. cerevisiae deletion strains, locus YNL175C, strain NOP13, stronger effect = lower value
[9] = S. cerevisiae deletion strains, locus YNL197C, strain WHI3, stronger effect = lower value
[10] = S. cerevisiae deletion strains, locus YNL224C, strain SQS1, stronger effect = lower value
[11] = S. cerevisiae deletion strains, locus YOR083W, strain WHI5 (second series), stronger effect = lower value
[12] = S. cerevisiae deletion strains, locus YPL055C, strain LGE1, stronger effect = lower value
[13] = S. cerevisiae deletion strains, locus YMR307W, strain GAS1, stronger effect = lower value
[14] = S. cerevisiae deletion strains, locus YPL241C, strain CIN2, stronger effect = lower value

Measured: normalized growth

Cc1ccccc1CNc1ncnc2c1ncn2C1OC(CO)C(O)C1O (stereo not given)
inactive: [1] 1.01 | [2] 0.997 | [3] 0.999 | [4] 1.03 | [5] 1.01 | [6] 1.02 | [7] 1 | [8] 1.01 | [9] 0.995 | [10] 1.01 | S. cerevisiae deletion strains, locus YNL322C, strain KRE1, stronger effect = lower value 1.01 | [11] 1.01 | [12] 1.01

OC[C@H]1O[C@@H](n2cnc3c(NCc4ccco4)ncnc32)[C@H](O)[C@@H]1O
active: S. cerevisiae deletion strains, locus YOL012C, strain htz1 2.36 [resistant]
inactive: S. cerevisiae deletion strains, locus YBR021W, strain FUR4, stronger effect = lower value 1.02 | S. cerevisiae deletion strains, locus YBR229C, strain ROT2, stronger effect = lower value 1.01 | S. cerevisiae deletion strains, locus YCL029C, strain bik1, stronger effect = lower value 1.01 | S. cerevisiae deletion strains, locus YDL035C, strain GPR1, stronger effect = lower value 1.01 | S. cerevisiae deletion strains, locus YDL074C, strain BRE1, stronger effect = lower value 1.05 | S. cerevisiae deletion strains, locus YDL101C, strain DUN1, stronger effect = lower value 1.03 | S. cerevisiae deletion strains, locus YDL185W, strain tfp1, stronger effect = lower value 1 | S. cerevisiae deletion strains, locus YDL192W, strain arf1, stronger effect = lower value 1 | S. cerevisiae deletion strains, locus YDR101C, strain arx1, stronger effect = lower value 1.02 | S. cerevisiae deletion strains, locus YDR150W, strain NUM1, stronger effect = lower value 1.01 | S. cerevisiae deletion strains, locus YDR162C, strain NBP2, stronger effect = lower value 1.02 | S. cerevisiae deletion strains, locus YDR318W, strain mcm21, stronger effect = lower value 1 | S. cerevisiae deletion strains, locus YDR388W, stronger effect = lower value 0.998 | S. cerevisiae deletion strains, locus YDR502C, strain sam2, stronger effect = lower value 0.998 | S. cerevisiae deletion strains, locus YEL061C, strain CIN8, stronger effect = lower value 1.01 | S. cerevisiae deletion strains, locus YER110C, stronger effect = lower value 1 | S. cerevisiae deletion strains, locus YER155C, strain BEM2, stronger effect = lower value 1.02 | S. cerevisiae deletion strains, locus YER167W, strain BCK2, stronger effect = lower value 1 | S. cerevisiae deletion strains, locus YGL078C, strain dbp3, stronger effect = lower value 0.999 | S. cerevisiae deletion strains, locus YGL086W, strain mad1, stronger effect = lower value 1.02 | S. cerevisiae deletion strains, locus YGL248W, strain PDE1, stronger effect = lower value 1.01 | S. cerevisiae deletion strains, locus YGR135W, strain pre9, stronger effect = lower value 1 | [6] 1.02 | S. cerevisiae deletion strains, locus YGR252W, strain gcn5, stronger effect = lower value 0.971 | S. cerevisiae deletion strains, locus YHR030C, strain SLT2, stronger effect = lower value 1 and 1.06 | S. cerevisiae deletion strains, locus YHR079C, strain IRE1 (second series), stronger effect = lower value 1.01 | S. cerevisiae deletion strains, locus YHR079C, strain IRE1, stronger effect = lower value 1.04 | S. cerevisiae deletion strains, locus YHR094C, strain hxt1, stronger effect = lower value 1 | S. cerevisiae deletion strains, locus YHR129C, strain ARP1, stronger effect = lower value 1.02 | S. cerevisiae deletion strains, locus YHR200W, strain rpn10, stronger effect = lower value 1.01 | S. cerevisiae deletion strains, locus YIL066C, strain RNR3, stronger effect = lower value 1.01 | S. cerevisiae deletion strains, locus YIL073C, strain SPO22, stronger effect = lower value 1.01 | S. cerevisiae deletion strains, locus YIL125W, strain kgd1, stronger effect = lower value 1.01 | S. cerevisiae deletion strains, locus YIR030C, strain dcg1, stronger effect = lower value 1.01 | S. cerevisiae deletion strains, locus YJL095W, strain BCK1, stronger effect = lower value 1.06 and 1.02 | S. cerevisiae deletion strains, locus YJL134W, strain LCB3, stronger effect = lower value 1.01 | S. cerevisiae deletion strains, locus YJL168C, strain set2, stronger effect = lower value 1.01 | S. cerevisiae deletion strains, locus YJL187C, strain SWE1 (second series), stronger effect = lower value 1.04 | S. cerevisiae deletion strains, locus YJR043C, strain POL32, stronger effect = lower value 1.01 | S. cerevisiae deletion strains, locus YJR066W, strain TOR1, stronger effect = lower value 0.974 | S. cerevisiae deletion strains, locus YKL009W, strain mrt4, stronger effect = lower value 1.02 | S. cerevisiae deletion strains, locus YKL068W, stronger effect = lower value 0.995 | S. cerevisiae deletion strains, locus YKL085W, strain MDH1 (second series), stronger effect = lower value 0.993 | S. cerevisiae deletion strains, locus YKL085W, strain MDH1, stronger effect = lower value 0.993 | S. cerevisiae deletion strains, locus YKL190W, strain CNB1, stronger effect = lower value 1.01 | S. cerevisiae deletion strains, locus YKR001C, strain vps1, stronger effect = lower value 1.01 | S. cerevisiae deletion strains, locus YLR039C, strain RIC1, stronger effect = lower value 1.04 | S. cerevisiae deletion strains, locus YLR058C, strain SHM2, stronger effect = lower value 1.02 | S. cerevisiae deletion strains, locus YLR102C, strain apc9, stronger effect = lower value 1 | S. cerevisiae deletion strains, locus YLR113W, strain HOG1, stronger effect = lower value 1.03 | S. cerevisiae deletion strains, locus YLR262C, strain YPT6, stronger effect = lower value 1.06 | S. cerevisiae deletion strains, locus YLR268W, strain sec22, stronger effect = lower value 1.04 | S. cerevisiae deletion strains, locus YLR330W, strain CHS5, stronger effect = lower value 1.01 | S. cerevisiae deletion strains, locus YLR342W, strain FKS1 (second series), stronger effect = lower value 1.01 | S. cerevisiae deletion strains, locus YLR371W, strain rom2, stronger effect = lower value 1 | S. cerevisiae deletion strains, locus YLR418C, strain cdc73, stronger effect = lower value 1.01 | S. cerevisiae deletion strains, locus YML016C, strain PPZ1, stronger effect = lower value 1.01 | S. cerevisiae deletion strains, locus YML032C, strain rad52, stronger effect = lower value 0.988 | S. cerevisiae deletion strains, locus YML124C, strain tub3, stronger effect = lower value 0.996 | S. cerevisiae deletion strains, locus YMR078C, strain ctf18, stronger effect = lower value 0.998 | S. cerevisiae deletion strains, locus YMR223W, strain ubp8, stronger effect = lower value 1 | [7] 1.02 | [13] 1.04 | S. cerevisiae deletion strains, locus YNL067W, strain RPL9B, stronger effect = lower value 1.04 | S. cerevisiae deletion strains, locus YNL183C, strain NPR1, stronger effect = lower value 0.991 | S. cerevisiae deletion strains, locus YNL233W, strain BNI4, stronger effect = lower value 1.05 | S. cerevisiae deletion strains, locus YNL250W, strain rad50, stronger effect = lower value 1.02 | S. cerevisiae deletion strains, locus YNL271C, strain bni1, stronger effect = lower value 1 | S. cerevisiae deletion strains, locus YNL298W, strain CLA4, stronger effect = lower value 0.995 | S. cerevisiae deletion strains, locus YNL307C, strain MCK1, stronger effect = lower value 1.01 | S. cerevisiae deletion strains, locus YNR052C, strain pop2, stronger effect = lower value 0.996 | S. cerevisiae deletion strains, locus YOL147C, strain pex11, stronger effect = lower value 0.998 | S. cerevisiae deletion strains, locus YOR061W, strain CKA2, stronger effect = lower value 1.01 | S. cerevisiae deletion strains, locus YOR069W, strain VPS5, stronger effect = lower value 1.01 | S. cerevisiae deletion strains, locus YOR136W, strain idh2, stronger effect = lower value 1 | S. cerevisiae deletion strains, locus YOR144C, strain elg1, stronger effect = lower value 0.987 | S. cerevisiae deletion strains, locus YOR184W, strain ser1, stronger effect = lower value 0.999 | S. cerevisiae deletion strains, locus YOR231W, strain MKK1, stronger effect = lower value 1.05 | S. cerevisiae deletion strains, locus YOR316C, strain cot1, stronger effect = lower value 1 | [12] 1.03 | [14] 1 | S. cerevisiae deletion strains, locus YPL256C, strain CLN2, stronger effect = lower value 1.06 | S. cerevisiae deletion strains, locus YPR119W, strain clb2, stronger effect = lower value 1 | S. cerevisiae deletion strains, locus YPR141C, strain kar3, stronger effect = lower value 1.01 | S. cerevisiae deletion strains, locus YPR163C, strain tif3, stronger effect = lower value 1 | S. cerevisiae deletion strains, locus YPR167C, strain met16, stronger effect = lower value 1.01 | S. cerevisiae deletion strains, strain wtn01, stronger effect = lower value 1.04 | S. cerevisiae strains, strain wild type, stronger effect = lower value 1.01

CNc1ncnc2c1ncn2[C@@H]1O[C@H](CO)[C@H](O)C1O (stereo not given in full)
inactive: [1] 1.02 | [2] 1 | [3] 0.993 | [4] 0.996 | [5] 0.978 | [6] 1.01 | [13] 1.01 | S. cerevisiae deletion strains, locus YNL153C, strain GIM3, stronger effect = lower value 1.01 | [8] 0.996 | [9] 0.999 | [10] 1 | [11] 1 | [14] 1
